Measured values reported in PubChem BioAssay.
The source made the active and inactive calls.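 How the source made its calls, unless noted: active means mean inhibition above 46.5%, the solvent-only control mean plus 3 SD; inactive means the rest.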

How the values were obtained:
[1] = tested on: transactivating tegument protein VP16 (Human herpesvirus 1); test: compounds suppressing VP16-driven luciferase signal – cell-based, luminescence, single concentration, counter-screen for SRC2 inhibitor project (AID 652007; in the data active means inhibition above about 36%); settings: cell-based VP16 transactivation luciferase reporter, at 8.9 µM, active compounds read high
[2] = biological target: Nuclear receptor coactivator 2 (Homo sapiens) (UniProt Q15596); test: inhibition of GAL4-SRC2 driven luciferase expression – cell-based, luminescence, HEK293, triplicate, confirmation (AID 652008); settings: HEK293 GAL4-SRC2 luciferase reporter, at 8.9 µM, active compounds read high;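 further: 0% = DMSO-treated cells and 100% = Gossypol at 36 µM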
Nuclear receptor coactivator 2 (Homo sapiens), sequence (Q15596 whole entry, looked up, the tested form may be a part): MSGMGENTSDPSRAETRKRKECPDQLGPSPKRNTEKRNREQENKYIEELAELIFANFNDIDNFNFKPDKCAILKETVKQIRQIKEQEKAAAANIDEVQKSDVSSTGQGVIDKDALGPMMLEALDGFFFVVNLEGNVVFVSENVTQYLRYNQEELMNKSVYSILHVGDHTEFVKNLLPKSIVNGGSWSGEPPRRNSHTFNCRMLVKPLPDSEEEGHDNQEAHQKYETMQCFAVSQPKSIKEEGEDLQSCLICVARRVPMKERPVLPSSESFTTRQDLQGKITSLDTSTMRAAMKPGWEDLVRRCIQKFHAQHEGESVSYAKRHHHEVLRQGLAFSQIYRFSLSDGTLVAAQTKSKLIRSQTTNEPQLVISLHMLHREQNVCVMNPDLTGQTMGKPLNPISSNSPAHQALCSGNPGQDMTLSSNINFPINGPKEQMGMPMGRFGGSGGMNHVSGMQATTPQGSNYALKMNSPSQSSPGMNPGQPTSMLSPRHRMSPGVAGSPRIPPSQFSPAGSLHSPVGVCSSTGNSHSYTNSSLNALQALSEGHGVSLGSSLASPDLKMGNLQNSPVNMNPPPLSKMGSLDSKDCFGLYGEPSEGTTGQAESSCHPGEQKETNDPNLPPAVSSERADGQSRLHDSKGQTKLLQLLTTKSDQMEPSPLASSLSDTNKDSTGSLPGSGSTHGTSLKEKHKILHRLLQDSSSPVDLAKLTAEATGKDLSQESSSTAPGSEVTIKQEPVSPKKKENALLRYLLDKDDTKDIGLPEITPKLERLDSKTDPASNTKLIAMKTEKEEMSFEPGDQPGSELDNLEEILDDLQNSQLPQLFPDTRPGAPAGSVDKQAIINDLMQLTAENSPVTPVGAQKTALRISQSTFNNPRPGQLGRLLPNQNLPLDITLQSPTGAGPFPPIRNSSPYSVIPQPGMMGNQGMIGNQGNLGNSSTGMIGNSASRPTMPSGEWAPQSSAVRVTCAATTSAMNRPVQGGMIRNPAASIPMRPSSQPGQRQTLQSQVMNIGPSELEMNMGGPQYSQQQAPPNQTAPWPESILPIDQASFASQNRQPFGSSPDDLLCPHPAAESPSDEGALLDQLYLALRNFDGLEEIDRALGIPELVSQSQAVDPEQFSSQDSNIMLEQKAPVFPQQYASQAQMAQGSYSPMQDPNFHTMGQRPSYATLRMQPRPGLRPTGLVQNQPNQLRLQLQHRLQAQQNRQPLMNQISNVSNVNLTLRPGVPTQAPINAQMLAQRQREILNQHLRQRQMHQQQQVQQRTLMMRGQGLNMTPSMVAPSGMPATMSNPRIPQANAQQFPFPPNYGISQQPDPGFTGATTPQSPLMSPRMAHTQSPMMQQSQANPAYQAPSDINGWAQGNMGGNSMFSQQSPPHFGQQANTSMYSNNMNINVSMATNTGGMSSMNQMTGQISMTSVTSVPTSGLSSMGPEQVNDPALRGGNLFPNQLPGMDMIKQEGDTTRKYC

Row | SMILES | inhibition [1] | inhibition [2]
1 | Nc1ccc(Oc2ccc3c(c2)C(=O)N(CC2CCCO2)C3=O)cc1 (centres undefined) | -45.6% (inactive) | 52.8% (active)
2 | CCc1sc(NC(=O)CN2CCOCC2)nc1-c1ccccc1 | -0.48% (inactive) | -0.93% (inactive)
3 | CCc1ccc(C=C2SC(=S)N(CCCC(=O)Nc3ccc(C(=O)O)cc3)C2=O)cc1 | -9.93% (inactive) | -5.86% (inactive)
4 | C[N+]1(CC2COC3(CCCCC3)O2)CCCC1 (centres undefined) | -9.45% (inactive) | -21.5% (inactive)
5 | COc1cc(F)ccc1-c1csc(C(O)c2ccc(F)c(F)c2)n1 (centres undefined) | -3.93% (inactive) | 10.6% (inactive)
6 | COc1cc(-c2nnc(-c3cc(-c4ccccc4)nc4ccccc34)o2)cc(OC)c1OC | -13.1% (inactive) | -5.55% (inactive)
7 | Cc1nc([N+](=O)[O-])c(Br)n1Cc1ccc(Cl)c(Cl)c1 | 10.6% (inactive) | 43.9% (inactive)
8 | Cc1c(CCC(=O)N[C@@H](C)C(=O)O)c(=O)oc2cc3oc4c(c3cc12)CCCC4 | 38.8% (active) | 60.1% (active)
9 | O=C(CCCN1C(=O)/C(=C/c2ccccc2Cl)SC1=S)Nc1cccnc1 | -29.3% (inactive) | -4.66% (inactive)
10 | CCS(=O)(=O)Nc1ccc(C2=NN(C(=O)c3ccco3)C(c3cccs3)C2)cc1 (centres undefined) | -5.61% (inactive) | -29.7% (inactive)
11 | CC(C)(c1ccc(O)cc1)c1ccc(O)c(C(=O)O)c1 | -8.08% (inactive) | -5.54% (inactive)
12 | COc1ccc(C(=O)O/N=C(\N)c2ccccn2)cc1 | -70.2% (inactive) | 30% (inactive)
